Test results as given in the supplement of paper PMC12645437, “Orthogonal IMiD-Degron Pairs Induce Selective Protein Degradation in Cells” (ACS Chemical Biology, 2025).
Whole data set: some 8,300 sequences, median “log2 fold change of degron read counts, EGFP-low vs EGFP+ sorted cells (limma voom), compound-induced degradation” near -1.1, cut for the highest 2% near 3.2. The entries come from a sample that favours the highest values as a whole.

Molecular target: T1, CRBN, Q96SW2
T1 chain: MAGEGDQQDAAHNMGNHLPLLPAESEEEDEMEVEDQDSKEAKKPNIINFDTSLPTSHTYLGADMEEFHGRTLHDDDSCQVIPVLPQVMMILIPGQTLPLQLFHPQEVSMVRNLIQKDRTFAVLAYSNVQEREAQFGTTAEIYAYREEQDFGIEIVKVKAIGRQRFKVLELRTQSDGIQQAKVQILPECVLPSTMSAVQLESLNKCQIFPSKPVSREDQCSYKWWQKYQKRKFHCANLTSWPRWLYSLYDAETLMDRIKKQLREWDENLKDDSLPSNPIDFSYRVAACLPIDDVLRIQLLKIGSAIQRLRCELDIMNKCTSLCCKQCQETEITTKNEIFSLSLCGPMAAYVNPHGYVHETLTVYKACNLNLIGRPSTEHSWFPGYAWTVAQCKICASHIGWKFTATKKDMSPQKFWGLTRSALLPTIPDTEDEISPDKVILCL
Test: log2 fold change of degron read counts, EGFP-low vs EGFP+ sorted cells (limma voom), compound-induced degradation; higher = more compound-induced degradation of the degron-EGFP fusion; degrons are variants of IKZF1/3 zinc finger 2; compound dose not given here
Conditions: Jurkat, 18 h
Protocol: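 Pooled library of 8380 IKZF3 ZF2 degron mutants (positions 146-167 varied within the IKZF3 130-189 degron; only the varied core is printed, flanks not printed) fused to EGFP with IRES-mCherry, lentivirally expressed in Jurkat cells. mCherry+ cells were treated with one IMiD compound for 18 h (dose not stated) and FACS-sorted into EGFP-low and EGFP+ populations. Degron sequences were counted by NGS, and log2FC (EGFP-low vs EGFP+) was estimated by limma voom over 3 biological replicates.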

[1] = compound: compound 19 (5-tert-butyl-thalidomide)
[2] = compound: compound 22 (5-morpholino-thalidomide)
[3] = compound: compound 33 (diphenyl IMiD analogue)
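Note: pooled lentiviral library of zinc finger degron-EGFP fusions in mCherry-positive Jurkat cells, FACS-sorted after compound exposure, with degron abundance counted by next-generation sequencing.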

| Sequence | log2 fold change of degron read counts [1] | log2 fold change of degron read counts [2] | log2 fold change of degron read counts [3] | log2 fold change of degron read counts (compound: thalidomide) |
| --- | --- | --- | --- | --- |
| FVCPVCGAMFTQKGNLLRHIKL [46F_47V_49P_50V_52G_53A_54M_55F_67L_, Q9UKT9] | -0.83 | 1.28 | 1.78 | 1.71 |
| FACPVCGAMFTQKGNLLRHIKL [46F_47A_49P_50V_52G_53A_54M_55F_67L_, Q9UKT9] | 2.83 | 0.812 | 0.601 | -0.0754 |
| FNCPVCGAMFTQKGNLLRHIKL [46F_47N_49P_50V_52G_53A_54M_55F_67L_, Q9UKT9] | 0.95 | -0.0712 | 0.173 | 0.109 |
| FSCPVCGAMFTQKGNLLRHIKL [46F_47S_49P_50V_52G_53A_54M_55F_67L_, Q9UKT9] | 1.68 | 0.847 | 1.55 | 0.449 |
| FGCPVCGAMFTQKGNLLRHIKL [46F_47G_49P_50V_52G_53A_54M_55F_67L_, Q9UKT9] | 3.86 | 2.08 | 2.22 | 0.29 |
| FQCPVCGAMFTQKGNLLRHIKL [46F_47Q_49P_50V_52G_53A_54M_55F_67L_, Q9UKT9] | -0.606 | 2.26 | 2.34 | 3.58 |
| LHCNQCGFRCTQKGNLLRHIKL [46L_47H_49N_50Q_52G_53F_54R_55C_67L_, Q9UKT9] | -1.15 | -1.7 | -1.52 | -1.61 |
| FRCPICGHQFTQKGNLLRHIKL [46F_47R_49P_50I_52G_53H_54Q_55F_67L_, Q9UKT9] | -2.97 | -2.88 | -2.09 | -1.65 |
| FNCEICGRGFTQKGNLLRHIKL [46F_47N_49E_50I_52G_53R_54G_55F_67L_, Q9UKT9] | -0.684 | -2.34 | -2.3 | -2.43 |
| FICDVCGADFTQKGNLLRHIKL [46F_47I_49D_50V_52G_53A_54D_55F_67L_, Q9UKT9] | -3.13 | -2.03 | -2.05 | -2.17 |
| FTCEICGRSFTQKGNLLRHIKL [46F_47T_49E_50I_52G_53R_54S_55F_67L_, Q9UKT9] | -2.68 | -1.98 | -1.23 | -0.866 |
| FVCNICGAAFTQKGNLLRHIKL [46F_47V_49N_50I_52G_53A_54A_55F_67L_, Q9UKT9] | -0.113 | 1.76 | 1.87 | 2.31 |
| LVCNQCGFDCTQKGNLLRHIKL [46L_47V_49N_50Q_52G_53F_54D_55C_67L_, Q9UKT9] | -2.99 | -3.3 | -2.89 | -2.71 |
| LTCNQCGFFCTQKGNLLRHIKL [46L_47T_49N_50Q_52G_53F_54F_55C_67L_, Q9UKT9] | -1.72 | -1.87 | -2.06 | -1.27 |
| FQCEVCGAEFTQKGNLLRHIKL [46F_47Q_49E_50V_52G_53A_54E_55F_67L_, Q9UKT9] | 0.65 | 0.856 | 1.61 | 3.7 |
| FYCEVCGAEFTQKGNLLRHIKL [46F_47Y_49E_50V_52G_53A_54E_55F_67L_, Q9UKT9] | 3.4 | 2.95 | 2.08 | 0.0761 |
| FQCPVCGAEFTQKGNLLRHIKL [46F_47Q_49P_50V_52G_53A_54E_55F_67L_, Q9UKT9] | 0.475 | 1.57 | 2.3 | 3.76 |
| FVCPVCGAEFTQKGNLLRHIKL [46F_47V_49P_50V_52G_53A_54E_55F_67L_, Q9UKT9] | -0.775 | 1.8 | 1.37 | 2.53 |
| FKCEVCGAEFTQKGNLLRHIKL [46F_47K_49E_50V_52G_53A_54E_55F_67L_, Q9UKT9] | -1.42 | -2.94 | -2.99 | -1.02 |
| FSCPVCGAEFTQKGNLLRHIKL [46F_47S_49P_50V_52G_53A_54E_55F_67L_, Q9UKT9] | 1.12 | 0.204 | 1.45 | 0.472 |
| FFCEVCGAEFTQKGNLLRHIKL [46F_47F_49E_50V_52G_53A_54E_55F_67L_, Q9UKT9] | 3.01 | 3.05 | 0.82 | 0.898 |
| FNCEVCGAEFTQKGNLLRHIKL [46F_47N_49E_50V_52G_53A_54E_55F_67L_, Q9UKT9] | 0.9 | -1.18 | -1.23 | -0.895 |
| FTCEVCGAEFTQKGNLLRHIKL [46F_47T_49E_50V_52G_53A_54E_55F_67L_, Q9UKT9] | -0.301 | 1.19 | 0.247 | 1.9 |
| FWCPICGHQFTQKGNLLRHIKL [46F_47W_49P_50I_52G_53H_54Q_55F_67L_, Q9UKT9] | -1.19 | 0.164 | -0.157 | -0.942 |
| FHCNVCGALFTQKGNLLRHIKL [46F_47H_49N_50V_52G_53A_54L_55F_67L_, Q9UKT9] | -1.06 | -1.21 | -0.823 | -1.55 |
| LTCEICGFDCTQKGNLLRHIKL [46L_47T_49E_50I_52G_53F_54D_55C_67L_, Q9UKT9] | -3.24 | -2.7 | -2.79 | -2.46 |
| LLCNQCGFACTQKGNLLRHIKL [46L_47L_49N_50Q_52G_53F_54A_55C_67L_, Q9UKT9] | -2.26 | -2.6 | -2.27 | -1.53 |
| FVCNQCGATFTQKGNLLRHIKL [46F_47V_49N_50Q_52G_53A_54T_55F_67L_, Q9UKT9] | -2.74 | -1.56 | -1.1 | -1.67 |
